# Assay results: PubChem BioAssay (NCI)
# This is part of a sample that, as a whole, favours compounds with a hit. Of some 79,000 tested, about 15% had one in any assay. Unmarked numbers belong to inactive results. The source made the active and inactive calls. Rule as the data show it: active = growth inhibition above about 70%; inactive = the rest.
# Experiments:
# [1] = NCI Yeast Anticancer Drug Screen. Data for the wt1 strain (AID 149);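 also: 0% = growth of vehicle-treated wt1 cultures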; conditions: S. cerevisiae wt1 strain (SPY 50644) growth inhibition, stronger effect = higher value
# In short: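 Vehicle-normalised growth inhibition; strain wt1; compound exposure.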
# [2] = NCI Yeast Anticancer Drug Screen. Data for the rad50EPP+ strain (AID 151);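 also: 0% = growth of vehicle-treated control cultures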; conditions: S. cerevisiae rad50 mutant strain, stronger effect = higher value
# In short: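 In this screen, rad50EPP+ yeast were exposed to compounds. Growth inhibition was scored against vehicle-treated controls.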
# [3] = NCI Yeast Anticancer Drug Screen. Data for the rad50 strain (AID 155);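 also: 0% = growth of vehicle-only cultures of the same strain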; conditions: S. cerevisiae rad50 strain growth inhibition, stronger effect = higher value
# In short: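 A DNA repair-deficient yeast mutant serves as the test organism; compound-induced growth inhibition is calculated against vehicle-treated cells.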
# [4] = NCI Yeast Anticancer Drug Screen. Data for the mec2-1 strain (AID 157); conditions: S. cerevisiae mec2-1 strain, stronger effect = higher value
# In short: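 Vehicle-treated cultures served as reference for growth inhibition of compound-exposed mec2-1 yeast.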
# [5] = NCI Yeast Anticancer Drug Screen. Data for the rad14 strain (AID 159);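 also: 0% = growth of vehicle-treated control cultures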; conditions: S. cerevisiae rad14 strain growth inhibition, stronger effect = higher value
# In short: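 Vehicle-treated cultures served as the baseline for growth inhibition of a DNA repair-mutant yeast strain exposed to each compound.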
# [6] = NCI Yeast Anticancer Drug Screen. Data for the sgs1 mgt1 strain (AID 161);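 also: 0% = growth of cultures given vehicle only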; conditions: S. cerevisiae sgs1 mgt1 strain, stronger effect = higher value
# In short: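 Inhibition of yeast growth, normalised to vehicle-treated controls, is reported for a strain bearing genetic alterations in DNA damage repair.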
# [7] = NCI Yeast Anticancer Drug Screen. Data for the cln2 rad14 strain (AID 165);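 also: 0% = growth equal to vehicle treated cultures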; conditions: S. cerevisiae cln2 rad14 strain, stronger effect = higher value
# In short: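 Each compound was tested on cln2 rad14 yeast. Inhibition of growth was calculated against vehicle-exposed controls.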
# [8] = NCI Yeast Anticancer Drug Screen. Data for the bub3 strain (AID 167); conditions: S. cerevisiae bub3 mutant strain, stronger effect = higher value
# In short: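 Inhibition values come from growth of compound-treated mutant yeast normalised to vehicle-treated controls.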
# [9] = NCI Yeast Anticancer Drug Screen. Data for the wt2 strain (AID 169);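 also: 0% = growth of vehicle-treated yeast cultures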; conditions: S. cerevisiae wt2 strain growth inhibition, stronger effect = higher value
# In short: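 Inhibition of yeast growth was determined after compound treatment, normalised to controls receiving only vehicle.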
# [10] = NCI Yeast Anticancer Drug Screen. Data for the mlh1 strain (AID 171);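 also: 0% = growth of vehicle-treated control cultures of the same strain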; conditions: S. cerevisiae mlh1 strain growth inhibition, stronger effect = higher value
# In short: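 Vehicle-normalised growth inhibition of a repair- or checkpoint-altered yeast strain following compound treatment.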
# [11] = NCI Yeast Anticancer Drug Screen. Data for the sgs1 strain (AID 173);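 also: 0% = growth of vehicle-only control cultures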; conditions: S. cerevisiae sgs1 mutant, stronger effect = higher value
# In short: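 Screen format: yeast with repair or checkpoint alterations, compound exposure, growth read relative to vehicle.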
# [12] = NCI Yeast Anticancer Drug Screen. Data for the mlh1 rad18 strain (AID 175); conditions: S. cerevisiae mlh1 rad18 strain growth inhibition, stronger effect = higher value
# In short: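 Vehicle-treated cultures served as the reference for growth inhibition in a yeast strain carrying DNA damage repair alterations exposed to each compound.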
# [13] = NCI Yeast Anticancer Drug Screen. Data for the rad18 strain (AID 177); conditions: S. cerevisiae rad18 mutant growth inhibition, stronger effect = higher value
# In short: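 Test articles were incubated with altered yeast defective in DNA damage repair. Results are given as inhibition of growth versus vehicle.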
# [14] = NCI Yeast Anticancer Drug Screen. Data for the CLN2oe strain (AID 163);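 also: 0% = growth of vehicle-only control cultures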; conditions: S. cerevisiae CLN2oe strain, stronger effect = higher value
# In short: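 Inhibition relative to vehicle-treated yeast is reported. Cells: strain with genetic alteration in cell-cycle control, grown with compound.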
# [15] = at 5.0 µM (retest, dose inferred, filed as 0.5)
# [16] = at 50.0 µM (retest, dose inferred, filed as 5.0)
compound,measurement,setting,value
CCCC(=O)OC(OC(=O)CCC)c1ccc([N+](=O)[O-])o1,growth inhibition,[1]; at 1.2 µM,-3%
same,growth inhibition,[1]; at 3.7 µM,-2%
same,growth inhibition,[1]; at 11.0 µM,-1%
same,growth inhibition,[1]; at 33.0 µM,2%
same,growth inhibition,[1]; at 100.0 µM,11%
same,growth inhibition,[2]; at 1.2 µM,2%
same,growth inhibition,[2]; at 3.7 µM,15%
same,growth inhibition,[2]; at 11.0 µM,46%
same,growth inhibition,[2]; at 33.0 µM,83% (active)
same,growth inhibition,[2]; at 100.0 µM,93% (active)
same,growth inhibition,[3]; at 1.2 µM,-2%
same,growth inhibition,[3]; at 3.7 µM,-1%
same,growth inhibition,[3]; [15],22%
same,growth inhibition,[3]; at 11.0 µM,10%
same,growth inhibition,[3]; at 33.0 µM,47%
same,growth inhibition,[3]; [16],34%
same,growth inhibition,[3]; at 50.0 µM,63.9%
same,growth inhibition,[3]; at 100.0 µM,83% (active)
same,growth inhibition,[4]; at 1.2 µM,-4%
same,growth inhibition,[4]; at 3.7 µM,-1%
same,growth inhibition,[4]; [15],17%
same,growth inhibition,[4]; at 11.0 µM,2%
same,growth inhibition,[4]; at 33.0 µM,5%
same,growth inhibition,[4]; [16],8%
same,growth inhibition,[4]; at 50.0 µM,-1.45%
same,growth inhibition,[4]; at 100.0 µM,20%
same,growth inhibition,[5]; at 1.2 µM,-6%
same,growth inhibition,[5]; at 3.7 µM,-4%
same,growth inhibition,[5]; at 11.0 µM,1%
same,growth inhibition,[5]; at 33.0 µM,7%
same,growth inhibition,[5]; at 100.0 µM,26%
same,growth inhibition,[6]; [15],14%
same,growth inhibition,[6]; [16],55%
same,growth inhibition,[6]; at 50.0 µM,53.4%
same,growth inhibition,[7]; [15],1%
same,growth inhibition,[7]; [16],8%
same,growth inhibition,[7]; at 50.0 µM,12.1%
same,growth inhibition,[8]; at 1.2 µM,-4%
same,growth inhibition,[8]; at 3.7 µM,-5%
same,growth inhibition,[8]; [15],2%
same,growth inhibition,[8]; at 11.0 µM,-4%
same,growth inhibition,[8]; at 33.0 µM,-3%
same,growth inhibition,[8]; [16],7%
same,growth inhibition,[8]; at 50.0 µM,14.4%
same,growth inhibition,[8]; at 100.0 µM,3%
same,growth inhibition,[9]; at 1.2 µM,-3%
same,growth inhibition,[9]; at 3.7 µM,-3%
same,growth inhibition,[9]; at 11.0 µM,-3%
same,growth inhibition,[9]; at 33.0 µM,1%
same,growth inhibition,[9]; at 100.0 µM,11%
same,growth inhibition,[10]; at 1.2 µM,-5%
same,growth inhibition,[10]; at 3.7 µM,-2%
same,growth inhibition,[10]; at 11.0 µM,0%
same,growth inhibition,[10]; at 33.0 µM,7%
same,growth inhibition,[10]; at 100.0 µM,20%
same,growth inhibition,[11]; at 1.2 µM,-1%
same,growth inhibition,[11]; at 3.7 µM,1%
same,growth inhibition,[11]; at 11.0 µM,7%
same,growth inhibition,[11]; at 33.0 µM,21%
same,growth inhibition,[11]; at 100.0 µM,61%
same,growth inhibition,[12]; [15],22%
same,growth inhibition,[12]; [16],71% (active)
same,growth inhibition,[12]; at 50.0 µM,35.1%
same,growth inhibition,[13]; at 1.2 µM,1%
same,growth inhibition,[13]; at 3.7 µM,14%
same,growth inhibition,[13]; at 11.0 µM,42%
same,growth inhibition,[13]; at 33.0 µM,85% (active)
same,growth inhibition,[13]; at 100.0 µM,94% (active)
C#CC1=CC(=O)C(OC)=CC1=O,growth inhibition,[1]; at 1.2 µM,-2%
same,growth inhibition,[1]; at 3.7 µM,-1%
same,growth inhibition,[1]; at 11.0 µM,23%
same,growth inhibition,[1]; at 33.0 µM,90% (active)
same,growth inhibition,[1]; at 100.0 µM,98% (active)
same,growth inhibition,[2]; at 1.2 µM,9%
same,growth inhibition,[2]; at 3.7 µM,21%
same,growth inhibition,[2]; at 11.0 µM,43%
same,growth inhibition,[2]; at 33.0 µM,95% (active)
same,growth inhibition,[2]; at 100.0 µM,98% (active)
same,growth inhibition,[3]; at 1.2 µM,14%
same,growth inhibition,[3]; at 3.7 µM,34%
same,growth inhibition,[3]; [15],53%
same,growth inhibition,[3]; at 11.0 µM,94% (active)
same,growth inhibition,[3]; at 33.0 µM,98% (active)
same,growth inhibition,[3]; [16],99% (active)
same,growth inhibition,[3]; at 50.0 µM,30.4%
same,growth inhibition,[3]; at 100.0 µM,98% (active)
same,growth inhibition,[4]; at 1.2 µM,0%
same,growth inhibition,[4]; at 3.7 µM,14%
same,growth inhibition,[4]; [15],23%
same,growth inhibition,[4]; at 11.0 µM,89% (active)
same,growth inhibition,[4]; at 33.0 µM,99% (active)
same,growth inhibition,[4]; [16],99% (active)
same,growth inhibition,[4]; at 50.0 µM,62%
same,growth inhibition,[4]; at 100.0 µM,99% (active)
same,growth inhibition,[5]; at 1.2 µM,12%
same,growth inhibition,[5]; at 3.7 µM,21%
same,growth inhibition,[5]; at 11.0 µM,82% (active)
same,growth inhibition,[5]; at 33.0 µM,99% (active)
same,growth inhibition,[5]; at 100.0 µM,99% (active)
same,growth inhibition,[6]; [15],54%
same,growth inhibition,[6]; [16],99% (active)
same,growth inhibition,[6]; at 50.0 µM,32.5%
same,growth inhibition,[14]; at 1.2 µM,2%
same,growth inhibition,[14]; at 3.7 µM,14%
same,growth inhibition,[14]; at 11.0 µM,29%
same,growth inhibition,[14]; at 33.0 µM,88% (active)
same,growth inhibition,[14]; at 100.0 µM,99% (active)
same,growth inhibition,[7]; [15],39%
same,growth inhibition,[7]; [16],99% (active)
same,growth inhibition,[7]; at 50.0 µM,47.4%
same,growth inhibition,[8]; at 1.2 µM,-6%
same,growth inhibition,[8]; at 3.7 µM,0%
same,growth inhibition,[8]; [15],21%
same,growth inhibition,[8]; at 11.0 µM,88% (active)
same,growth inhibition,[8]; at 33.0 µM,99% (active)
same,growth inhibition,[8]; [16],99% (active)
same,growth inhibition,[8]; at 50.0 µM,65.2%
same,growth inhibition,[8]; at 100.0 µM,99% (active)
same,growth inhibition,[9]; at 1.2 µM,-6%
same,growth inhibition,[9]; at 3.7 µM,2%
same,growth inhibition,[9]; at 11.0 µM,48%
same,growth inhibition,[9]; at 33.0 µM,97% (active)
same,growth inhibition,[9]; at 100.0 µM,99% (active)
same,growth inhibition,[10]; at 1.2 µM,3%
same,growth inhibition,[10]; at 3.7 µM,16%
same,growth inhibition,[10]; at 11.0 µM,96% (active)
same,growth inhibition,[10]; at 33.0 µM,99% (active)
same,growth inhibition,[10]; at 100.0 µM,99% (active)
same,growth inhibition,[11]; at 1.2 µM,11%
same,growth inhibition,[11]; at 3.7 µM,34%
same,growth inhibition,[11]; at 11.0 µM,98% (active)
same,growth inhibition,[11]; at 33.0 µM,100% (active)
same,growth inhibition,[11]; at 100.0 µM,99% (active)
same,growth inhibition,[12]; [15],77% (active)
same,growth inhibition,[12]; [16],99% (active)
same,growth inhibition,[12]; at 50.0 µM,66.2%
same,growth inhibition,[13]; at 1.2 µM,40%
same,growth inhibition,[13]; at 3.7 µM,83% (active)
same,growth inhibition,[13]; at 11.0 µM,96% (active)
same,growth inhibition,[13]; at 33.0 µM,99% (active)
same,growth inhibition,[13]; at 100.0 µM,99% (active)
